High-throughput results as filed in PubChem BioAssay.
GLP-1R agonist = agonists of human GLP-1 receptor; AID 624172; HEK293 GLP-1R CRE-luciferase, luminescence, 4-6 h; cells express a hypersensitive GLP-1R form; 380,000 compounds, 0.007% hits; P43220; Potency, µM (series often up to 45.6 µM), inactives show top-dose activation, hits mostly activators; note: % of control where 0% means no effect
Target sequence (P43220 whole entry, looked up): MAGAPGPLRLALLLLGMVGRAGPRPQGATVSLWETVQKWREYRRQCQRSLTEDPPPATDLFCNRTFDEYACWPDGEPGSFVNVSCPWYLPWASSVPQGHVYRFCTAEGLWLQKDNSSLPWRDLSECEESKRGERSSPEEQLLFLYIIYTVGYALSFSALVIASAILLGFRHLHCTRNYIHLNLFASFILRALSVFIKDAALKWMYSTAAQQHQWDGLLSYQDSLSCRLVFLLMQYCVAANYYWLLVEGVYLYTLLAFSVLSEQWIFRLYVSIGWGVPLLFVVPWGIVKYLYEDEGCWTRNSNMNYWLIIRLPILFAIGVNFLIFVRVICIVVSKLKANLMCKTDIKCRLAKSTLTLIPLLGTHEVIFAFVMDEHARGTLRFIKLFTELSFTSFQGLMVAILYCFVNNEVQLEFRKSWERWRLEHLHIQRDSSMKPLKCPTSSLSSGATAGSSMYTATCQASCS
PTHR1 agonist = PTHR1 (human) receptor agonism; HEK293 GP2 PTHR1 cells, GloSensor cAMP luminescence, 1 h; Q03431; Potency, µM (doses to about 115 µM), for inactives: top-dose activation, usual class: activators; 410,000 compounds, 0.075% hits; note: nearly all actives have a fitted effect of over 55% in size
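HEK-293-derived GP2 cells expressing PTHR1 and a GloSensor cAMP reporter, 3,000/well, plated overnight, given luciferin plus IBMX (each 0.5 mM as added) for 1 h at 37 °C, then compound for 1 h at 37 °C. Luminescence was read after 15 min at room temperature.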
GLP1R cytotox = cytotoxic in the GLP-1 receptor inverse agonist counter-screen. AID 624418. Potency, µM (highest dose often 38.3 µM), without a hit: top-dose activity change, negative = inhibition, most hits filed as inhibitors. HEK293 cAMP-luciferase reporter cells, luminescence, 24 h. 410,000 compounds, 0.13% hits;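 note: loss of luciferase light is scored as toxicity; % is set by controls: 0 for no effect and ±100 for the full control effect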
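Luminescence readout: signal drop marks cytotoxicity. Plated cells grew 12 h at 37 °C, 5% CO2, received 23 nL compound for 24 h, then got luciferase reagent, read after 12 min at RT.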
GLP1R inv ag = GLP-1 receptor (human) inverse agonism. HEK293 GLP-1R CRE-luciferase, luminescence, 24 h; GLP-1R form is constitutively active. P43220. AID 624417. Potency, µM (series often up to 38.3 µM), inactives show top-dose activity change, negative = inhibition, most hits filed as inhibitors. 410,000 compounds, 1.6% hits; note: % is set by controls: 0 for no effect and ±100 for the full control effect; nearly all actives have a fitted effect of over 55% in size
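Using stably transfected HEK293 (constitutively active GLP-1R, cAMP-luciferase reporter), compounds were incubated 24 hr and luciferase measured by luminescence.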
* = called active by the depositor; i = inactive; ? = inconclusive; / = no result shown; [ ] = another dose, or the depositor's remark. Most compounds without a hit are left out; they make up all but 1.7% or so of the library. Calls come from the whole dose curve; as a rule, active = well fitted curve in the direction sought with a large enough effect; inconclusive = small, poorly fitted or top-dose-only effect, or another doubt; inactive = no such curve, though single readings can be large; an effect the other way counts as inactive or inconclusive. Potency is the fitted concentration of half-maximal effect.

SMILES | GLP-1R agonist | PTHR1 agonist | GLP1R cytotox | GLP1R inv ag
COCCn1ccc2c(OCC(=O)NCc3ccc(F)cc3)cccc2c1=O | / | i | 4.2% | 10.6%
Cc1ccc2occ(-c3cc(-c4ccc(F)cc4)nc4c3COc3ccc(F)cc3-4)c(=O)c2c1 | -1.4% | -15.4% | 7.0% | -7.6%
CCC(=O)c1ccccc1OCCCN1CCC(Cc2ccccc2)CC1 | 8.1% | -30.7% | ? | 7.94µM*
Cc1c(Cl)cccc1NC(=O)CCS(=O)(=O)c1ccc2c(c1)CC(C)N2C(=O)C1CC1 (stereo not given) | / | -46.1% | -6.6% | -7.3%
CCc1ccc(CNC(=O)c2ccc3c(c2)c(C)c(C)n3Cc2ccccc2)cc1 | / | i | 1.9% | 10µM*
CCc1cc2c(cc3c(=O)n(CC(=O)NCc4cc(Br)ccc4OC)ncn32)s1 | / | 5.8% | -4.5% | 3.4%
COc1cc(CNc2ccc(CNc3ncn[nH]3)cc2)ccc1OCc1ccccc1 | 7.3% | -48.0% | -2.1% | 2µM*
Cc1cc(N2CCN(C)CC2)nc2ccc(NC(=S)NCCN3CCc4ccccc4C3)cc12 | 21.3% | -8.7% | -17.4% | ?
CCc1ccc(NC(=O)c2ccc3c(c2)c(C)c(C)n3Cc2ccccc2)cc1 | / | i | -17.8% | ?
CCOC(=O)c1sc2ccccc2c1S(=O)(=O)N1CCN(c2cccc(C)c2)C(C)C1 (stereo not given) | / | i | -5.4% | 8.7%
COc1ccc(NC(=O)C2Cc3cc(S(=O)(=O)N4CCCCC4)ccc3N2C(C)=O)cc1Cl (stereo not given) | -2.6% | -13.7% | -4.5% | 10µM*
CCCOc1ccc(CCc2n[nH]c(=S)n2Cc2ccccc2)cc1 | 0.7% | -12.2%[57.5 µM] | -2.0% | 8.91µM*
N=C1N(c2ccccc2)C(=S)C(=Nc2ccccc2)N1c1ccccc1 | 10.9% | -11.5% | -0.6% | 12.6µM*
OCCC1CN(Cc2nc(-c3ccccc3)cs2)CCN1CCc1ccccc1 (stereo not given) | 9.1% | -10.0% | -28.7% | 10µM*
CCOC(=O)c1[nH]c2ccccc2c1NC(=O)c1cc(OC)cc(OC)c1 | 2.2% | -22.6% | 0.9% | -13.0%
Cc1cccc(NC(=O)c2ccc(F)c(S(=O)(=O)NCc3ccc4c(c3)OCO4)c2)c1 | / | -22.9% | -4.7% | -29.1%
Cc1nc(N2CCN(c3ccccn3)CC2)c2c(C)c(C(=O)Nc3ccc(Br)cc3C)sc2n1 | -0.3% | -5.9% | -6.2% | 7.2%
COc1ccc(OC)c(-c2cc(C3CCN(c4ncccc4[N+](=O)[O-])CC3)[nH]n2)c1 | 13.0% | -13.2%[57.5 µM] | -51.2% | ?
CC(C)CN(CC(C)C)C(=O)c1cccc(S(=O)(=O)N2CCc3ccccc32)c1 | 6.0% | -7.1% | ? | ?
Cc1ccc(CNC(=O)c2cc(C3CC3)nc3c2c(C)nn3-c2cccc(Cl)c2C)cc1 | / | i | 2.4% | -11.1%
CCN1C(=O)c2ccccc2Sc2ccc(NC(=O)N3CCN(c4cc(C)ccc4C)CC3)cc21 | / | -24.6% | -10.8% | ?
COc1ccc2c(c1)c1nc3ccccc3nc1n2CCn1c(=O)oc2ccccc21 | -10.5% | 0.398µM* | 2.7% | -2.8%
CCCN(CCC)CC(O)CN(c1ccccc1)S(=O)(=O)c1ccc(C)cc1 (stereo not given) | -0.4% | i | -23.7% | ?
COc1cccc(/C=C2\SC(=S)N(CCC(=O)NCCc3ccc(O)cc3)C2=O)c1 | -2.9% | -86.5% | ? | 3.98µM*
O=C(Nc1cccc(C(=O)O)c1)Nc1ccccc1Cl | -4.4% | -30.6% | -2.2% | 4.47µM*
SMILES | GLP-1R agonist | PTHR1 agonist | GLP1R cytotox | GLP1R inv ag
CCOC(=O)C1(Cc2ccc(OC)cc2)CCN(C(=O)c2ccc3[nH]ccc3c2)CC1 | 1.1% | -31.8% | -12.4% | 4.47µM*
CCCCNC(=S)Nc1ccc2nc(N3CCN(CC)CC3)cc(C)c2c1 | 28.5% | i | ? | ?
O=C(Nc1ccc(Cl)cc1)Nc1ccccc1C(=O)O | -7.8% | -45.2% | 4.9% | ?
O=C(Nc1ccccc1)c1ccc2c(c1)CCN2S(=O)(=O)c1ccccc1 | -8.7% | -10.0% | 0.0% | ?
Cc1ccc(S(=O)(=O)C(CNS(=O)(=O)c2ccc(F)c(C)c2)c2cccs2)cc1 (stereo not given) | / | -15.2% | -6.4% | 0.1%
COc1ccc(C(=O)NCCc2sc(-c3cccc(F)c3)nc2C)cc1 | / | -39.7% | -28.0% | ?
O=[N+]([O-])c1cccc(C2NCC(c3ccccc3Cl)c3c2[nH]c2ccccc32)c1 (stereo not given) | -4.8% | -13.2% | -2.7%[7.66 µM] | ?
O=C1/C(=C\c2ccc(Cl)c(Cl)c2)CN(C(=O)CCN2CCOCC2)C/C1=C/c1ccc(Cl)c(Cl)c1 | -14.0% | -42.3% | 2.82µM* | ?
CC(NCC(=O)Nc1ccccc1C(=O)NC1CC1)c1cccc(C(F)(F)F)c1 (stereo not given) | 11.5% | -31.1% | -0.2% | 12.6µM*
COC(=O)[C@H](C)N(Cc1ccc(Cl)c(Cl)c1)S(=O)(=O)CCNC1CCCC1 | -3.5% | i | -1.7% | 12.6µM*
CCOc1cccc2sc(N(CCCN(C)C)C(=O)c3ccc(S(=O)(=O)N(C)Cc4ccccc4)cc3)nc12 | -19.3% | -17.7% | ? | ?
Cc1nnc(N2CCN(C(=O)Nc3cc(F)ccc3F)CC2)c2nn(-c3ccc(Cl)cc3)c(C)c12 | / | -21.3% | -9.5% | 4.5%
COc1cc(C(=O)NCc2ccc3c(c2)CCN3C(=O)c2ccc(Cl)cc2)cc(OC)c1OC | / | 5.4% | -3.8% | -10.5%
CCOC(=O)C1(Cc2cccc(Cl)c2)CCCN(C(=O)c2occc2C)C1 (stereo not given) | 3.4% | -23.1% | 5.4% | 11.2µM*
CC1(C)SC(=S)N(NC(=O)Nc2cccc3ccccc23)C1N(O)C(=O)Nc1ccccc1 (stereo not given) | -12.0% | i | -22.1% | 11.2µM*
Cn1c(C(=O)NCc2ccc(F)cc2)cc2cc(S(=O)(=O)N3CCCCC3)ccc21 | / | -62.3% | -8.4% | 2.1%
CCOC(=O)c1ccccc1NC(=O)CN1C(=O)CC(c2ccccc2)Sc2ccccc21 (stereo not given) | 16.6% | -14.8% | 2.7% | 10µM*
CN(C)CCN(C(=O)c1cccc2ccccc12)c1nc2cc3c(cc2s1)OCO3 | 5.3% | -21.8% | -5.6% | 10µM*
O=S(=O)(O)c1cccc2c(N=Nc3ccc(O)c4ncccc34)cccc12 | -0.9% | i | 11.2µM* | -22.3%
COc1ccc(NC(=O)Cn2c(SCc3ccc(C)cc3)nc3cccnc32)c(OC)c1 | / | -82.4% | -4.5% | -0.6%
Cc1ccc(NC(=O)C(NC2CCCc3ccccc32)c2ccccc2)c([N+](=O)[O-])c1 (stereo not given) | 1.6% | i | 6.9% | 3.98µM*
O=C(c1ccc(CN2CCc3ccccc3C2)cc1)N1CCN(c2ccc(F)cc2)CC1 | -0.4% | -22.5% | -28.3% | 2µM*
CCCN1CCC(N(CCc2ccccc2)Cc2ccccc2)CC1 | 7.9% | i | -5.4% | ?
CCC(C)Sc1cccc(-c2nc3ccc(C)cn3c2NCc2ccccc2)c1 (stereo not given) | -0.4% | -63.5% | -16.3% | ?
CCc1ccc(NC(=O)c2cnn(-c3c(C)cccc3C)c2C2CCNCC2)cc1 | -4.3% | -4.3% | -23.0% | ?
c1ccc(OCCOCCN2CCN(C(c3ccccc3)c3ccccc3)CC2)cc1 | -17.9% | -64.9% | ? | 7.08µM*
COc1ccc(C2CC(=O)Nc3c2c(=O)n(C)c2nc4ccccc4n32)cc1 (stereo not given) | -0.6% | i | 2.1% | 9.6%
COc1ccc(-c2nn(-c3ccccc3)cc2/C=N/O)cc1OC | 8.6% | -26.2% | 0.7% | ?
COc1ccc(Cn2nnc(C(=O)Nc3cc(OC)ccc3OC)c2N)cc1 | 2.0% | -14.4% | -0.8% | 10.8%
